According to the supplement of paper PMC6555819:

Columns and labels:
Experiment in all cases: PBM binding z-score (relative to random genomic background probes); higher = stronger binding; sequences stand for … in GC…GCGATTGACAGCGTAGAATGAAGG
[1] = test system: RARb homodimer (NR concentration 270 nM)
Procedure, shortened: (§1)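 Custom Agilent 4×180K protein-binding microarrays carried double-stranded probes. Their 34-nt variable regions held direct-repeat seeds, single-nucleotide variants, half-site ablations and random human genomic background sequences. Arrays were incubated 1 h with ligand-free nuclear receptor dimers in PBS pH 7.4, 2% milk, 0.02% Triton X-100, 1 mM DTT, 0.2 mg/mL BSA and 0.4 mg/ml salmon testes DNA. Antibodies against each partner (one per run) detected binding, and scanned fluorescence was regression-normalized. Binding z-scores use random background probes as reference.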

[2] = test system: RARg:RXRa (NR concentration 270 nM, RXRa partner concentration 90 nM)
Procedure, shortened: as §1

[3] = test system: RARg homodimer (NR concentration 270 nM)
Procedure, shortened: as §1

[4] = test system: RXRa DBDmut IVT, anti-RXR (DBD mutation: RXRa K156A/R161A, NR concentration 90 nM)
Procedure, shortened: as §1

[5] = test system: RXRa homodimer (NR concentration 180 nM)
Procedure, shortened: as §1

[6] = test system: THRa:RXRa (NR concentration 90 nM, RXRa partner concentration 90 nM)
Procedure, shortened: as §1

[7] = test system: THRa homodimer (NR concentration 90 nM)
Procedure, shortened: as §1

[8] = test system: VDR homodimer (NR concentration 270 nM)
Procedure, shortened: as §1

CGTCCCAGGTCATAGGAGGTCAGTGAAGACAGAT was tested, and the PBM binding z-score [1] was 4.84, the PBM binding z-score [2] was 5.47 and the PBM binding z-score [3] was 5.84. The PBM binding z-score [4] was 2.74, the PBM binding z-score [5] was 4.75 and the PBM binding z-score [6] was 4.89. It also gave a PBM binding z-score [7] of 3.13 and a PBM binding z-score [8] of 3.59.
CGAACGAGGGCATTAGTTGATAGCAAATGCCGAT showed a PBM binding z-score [1] of 0.501, a PBM binding z-score [2] of 0.774 and a PBM binding z-score [3] of 1.37. The PBM binding z-score [4] was 2.96, the PBM binding z-score [5] was 0.438 and the PBM binding z-score [6] was 0.5. It also gave a PBM binding z-score [7] of -0.321 and a PBM binding z-score [8] of 1.64.
GGAACGAGAGCATTCGAGTTGATAGCATGGCGAT showed a PBM binding z-score [1] of -1.06, a PBM binding z-score [2] of -0.435 and a PBM binding z-score [3] of -0.276. For the same sequence, the PBM binding z-score [4] was 0.441, the PBM binding z-score [5] was -0.118 and the PBM binding z-score [6] was 1.04. The PBM binding z-score [7] was -1.57 and the PBM binding z-score [8] was -0.57.
Sequence CCTTACGGGGCAAGGTTATAGCACGGGTGGTACG has a PBM binding z-score [1] of 0.994, a PBM binding z-score [2] of 1.01 and a PBM binding z-score [3] of 1.11. For the same sequence, the PBM binding z-score [4] was -1.2, the PBM binding z-score [5] was 1.08 and the PBM binding z-score [6] was 0.828. It also gave a PBM binding z-score [7] of -0.345 and a PBM binding z-score [8] of 0.2.
GCTGCTAGGTCAACTTATGGTCAGCTAAAGCTCG showed a PBM binding z-score [1] of 3.76, a PBM binding z-score [2] of 5.26 and a PBM binding z-score [3] of 5.44. The PBM binding z-score [4] was 1.75, the PBM binding z-score [5] was 3.1 and the PBM binding z-score [6] was 3.33. For the same sequence, the PBM binding z-score [7] was 1.45 and the PBM binding z-score [8] was 0.364.
CTACCAAGGTGAACAAGGGCGTTGATTACTATTC showed a PBM binding z-score [1] of 1.26, a PBM binding z-score [2] of 1 and a PBM binding z-score [3] of 0.99. It also gave a PBM binding z-score [4] of 0.764, a PBM binding z-score [5] of 0.725 and a PBM binding z-score [6] of 2.13. It also gave a PBM binding z-score [7] of 0.707 and a PBM binding z-score [8] of 0.903.
For TTACCAAGGGGAGCTGAGGTCGTTGATCCAACTC, the PBM binding z-score [1] was 0.704, the PBM binding z-score [2] was 0.0282 and the PBM binding z-score [3] was -0.439. The PBM binding z-score [4] was 0.656, the PBM binding z-score [5] was 0.726 and the PBM binding z-score [6] was 3.71. It also gave a PBM binding z-score [7] of 1.49 and a PBM binding z-score [8] of 1.86.
TCATATAGGTAAATGCTAGTTGAAAGTCCGATCT was tested, and the PBM binding z-score [1] was -0.114, the PBM binding z-score [2] was 0.306 and the PBM binding z-score [3] was 0.163. It also gave a PBM binding z-score [4] of 1.59, a PBM binding z-score [5] of 0.682 and a PBM binding z-score [6] of 0.27. It also gave a PBM binding z-score [7] of -0.299 and a PBM binding z-score [8] of 0.45.
For ACTAGCAGGCCAAGGGTCACTCTAGATTAGTCCG, the PBM binding z-score [1] was 3.64, the PBM binding z-score [2] was 3.81 and the PBM binding z-score [3] was 3.34. For the same sequence, the PBM binding z-score [4] was 0.668, the PBM binding z-score [5] was 3.3 and the PBM binding z-score [6] was 2.32. For the same sequence, the PBM binding z-score [7] was -0.0207 and the PBM binding z-score [8] was 1.03.
Work on GATACAGGGTCAACGCCAGAGTACGCGTATTGAT yielded a PBM binding z-score [1] of 3.62, a PBM binding z-score [2] of 5.79 and a PBM binding z-score [3] of 6.23. For the same sequence, the PBM binding z-score [4] was 2.6, the PBM binding z-score [5] was 6.68 and the PBM binding z-score [6] was 3.42. It also gave a PBM binding z-score [7] of 1 and a PBM binding z-score [8] of 2.52.
With TCTTGTAGATCTACAGGAGGTTAAGAAAGATCGA the PBM binding z-score [1] was -0.0502, the PBM binding z-score [2] was 0.199 and the PBM binding z-score [3] was 0.133. For the same sequence, the PBM binding z-score [4] was 0.107, the PBM binding z-score [5] was 0.709 and the PBM binding z-score [6] was 0.534. For the same sequence, the PBM binding z-score [7] was -0.449 and the PBM binding z-score [8] was -0.594.
ATATGTAGGTTAAGGGTAATTCAGGTTGGTTCGC was tested, and the PBM binding z-score [1] was 1.56, the PBM binding z-score [2] was 1.13 and the PBM binding z-score [3] was 1.08. It also gave a PBM binding z-score [4] of 0.754, a PBM binding z-score [5] of 1.64 and a PBM binding z-score [6] of 2.43. The PBM binding z-score [7] was 1.45 and the PBM binding z-score [8] was 1.89.
With GCTTACGGATCAAAGGTTATAGCATGAATAGAAT the PBM binding z-score [1] was 0.947, the PBM binding z-score [2] was 1.91 and the PBM binding z-score [3] was 0.963. For the same sequence, the PBM binding z-score [4] was 0.513, the PBM binding z-score [5] was 3.71 and the PBM binding z-score [6] was 1.64. The PBM binding z-score [7] was -0.516 and the PBM binding z-score [8] was -0.0828.
Sequence CTACCAAGGTGAACAAGGTCGATGATTACTATTC has a PBM binding z-score [1] of 2.03, a PBM binding z-score [2] of 1.58 and a PBM binding z-score [3] of 1.71. It also gave a PBM binding z-score [4] of 0.696, a PBM binding z-score [5] of 1.61 and a PBM binding z-score [6] of 2.89. For the same sequence, the PBM binding z-score [7] was 1.41 and the PBM binding z-score [8] was 0.758.
